Experimental data reported in PubChem BioAssay AID2108 (National Center for Advancing Translational Sciences (NCATS), 2009).
Results filed as inconclusive are left out. Values without a mark were called inactive. Calls follow the shape of the dose curve; as a rule, active = well fitted curve in the direction sought with a large enough effect; inconclusive = small, poorly fitted or top-dose-only effect, or effect the other way, or another doubt; inactive = no such curve, though single readings can be large or run the other way.

Molecular target: Alpha-galactosidase A (Homo sapiens) (UniProt P06280)
Sequence (P06280 32-429 limits assumed): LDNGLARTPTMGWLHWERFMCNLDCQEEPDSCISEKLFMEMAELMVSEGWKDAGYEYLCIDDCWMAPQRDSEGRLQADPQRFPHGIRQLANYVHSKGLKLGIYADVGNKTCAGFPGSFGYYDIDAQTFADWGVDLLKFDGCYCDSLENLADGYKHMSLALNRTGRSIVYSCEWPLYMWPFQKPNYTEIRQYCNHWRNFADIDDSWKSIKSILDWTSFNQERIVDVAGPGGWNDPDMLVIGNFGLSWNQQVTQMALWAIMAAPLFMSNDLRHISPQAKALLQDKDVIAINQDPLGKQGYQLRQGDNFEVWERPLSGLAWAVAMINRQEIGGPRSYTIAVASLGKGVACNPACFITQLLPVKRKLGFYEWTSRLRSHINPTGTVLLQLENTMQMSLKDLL
Test: Confirmation of Inhibitors of Human alpha-Galactosidase Using Spleen Homogenate; also: 0% is about no effect
Conditions: alpha-galactosidase enzyme activity; series mostly up to 56.2 µM; activity change: at the top concentration
Procedure, shortened: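 AC50 values come from Hill-equation fits of normalised 4-methylumbelliferone fluorescence (365/440 nm, read after NaOH/glycine stop). Enzyme source: spleen homogenate; substrate 1 mM final; pH 5.0 citrate buffer; 40 min at 37C; compound titration 0.5 nM–58 uM.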

SMILES | activity change
O=C(Nc1cc(S(=O)(=O)N2CCOCC2)ccc1N1CCCC1)c1cc(=O)[nH]c2ccccc12 | -1.95% [at 23.6 µM]
Cc1[nH]nc2c1C(c1ccc(OC(=O)c3ccco3)cc1)C(C#N)=C(N)O2 (configuration not stated) | -1.13%
Cc1sc(-c2cc3ccccc3oc2=O)nc1-c1ccc(Cl)cc1 | 14.3%
O=S(=O)(c1ccc(O)cc1)N1CCOCC1 | -2.33%
COc1ccccc1CNc1ccc(N2CCOCC2)c(C(=O)O)c1 | -4.04%
O=S(=O)(c1cccnc1)N1CCOCC1 | 5.38%
O=C(NN=C1c2ccccc2-c2ccccc21)c1cccc(S(=O)(=O)N2CCOCC2)c1 | -1.65%
Nc1nc(C2CC2)c(Sc2sc(N)nc2C2CC2)s1 | -1.12%
N#Cc1c(Cl)cccc1N1CCC(C(N)=O)CC1 | 0.0336%
COc1cc(/C=C/c2ccc3ccccc3n2)cc(OC)c1O | -0.216%
COCCSc1nc(N)c2c3c(sc2n1)CN(C)CC3 | 3.09%
C=CCCCCCCCCCCCc1ccco1 | -17.2% [at 287 µM]
OCC(CO)NC1C[C@](O)(CO)[C@@H](O)[C@H](O)[C@H]1O (some centres not stated) | 2.15% [at 287 µM]
CCOc1cc(/C=C2\SC(N)=NC2=O)ccc1O | -4.17%
C[C@@H](NC(=O)c1nc[nH]c1C(=O)N[C@@H](Cc1ccccc1)C(=O)OC(C)(C)C)c1ccccc1 | 1.74%
CC(=O)Nc1cccc2c1C(=O)NC2=O | -6.6% [at 23.6 µM]
CCc1sc(-c2cc3cccc(OC)c3oc2=O)nc1-c1ccccc1 | 7.38%
CC(C)C[C@H](NC(=O)c1nc[nH]c1C(=O)N[C@@H](CC(C)C)C(=O)OC(C)(C)C)C(=O)OCc1ccccc1 | -9.26%
CC1CCc2nc(-c3cc4ccc(O)cc4oc3=O)sc2C1 (configuration not stated) | 26.2%

SMILES | activity change
Cc1c(Nc2c3ccccc3nc3ccccc23)c(=O)n(-c2ccccc2)n1C | -1.1% [at 23.6 µM]
CCOC(=O)CCc1cccc2c1CCC2=O | 10.5% [at 23.6 µM]
Cc1cc(NC(=O)C(C)(C)C)cc(-c2nc3ncccc3o2)c1O | -4.83%
CC(C)C[C@H](NC(=O)c1nc[nH]c1C(=O)NCC(=O)OCc1ccccc1)C(=O)OC(C)(C)C | -4.74%
COc1ccc(NS(=O)(=O)c2ccc(O)c(NC(=O)c3cc4c(C)nn(-c5ccc(F)cc5)c4s3)c2)cc1 | -4.99%
CN(C)N=C1c2cc(S(=O)(=O)N3CCOCC3)ccc2-c2ccc(S(=O)(=O)N3CCOCC3)cc21 | 9.04%
COc1cc(/C=N/Nc2ccc(Cl)c(C(=O)O)c2)ccc1OC(=O)c1ccccc1F | -5.95%
CCOC(=O)Cc1csc(NC(=O)NC2(C(F)(F)F)Oc3cc(Cl)c(Cl)cc3O2)n1 | 1.02%
COC(=O)c1cccc(S(=O)(=O)N2CCOCC2)c1 | 10.6%
C(=C\c1ccc2ccccc2n1)/c1ccc2c(c1)OCO2 | 22.9%
CCCC1(C)Nc2ccccc2-c2nc3ccccc3n21 (configuration not stated) | 18.5% [at 23.6 µM]
CCCn1c(=O)c2c(C(F)(F)F)cc(-c3cccs3)nc2n(CCC)c1=O | 19.4%
O=C(Cn1c(=O)[nH]n(-c2ccccc2)c1=O)N1CCCc2ccccc21 | 5.01% [at 23.6 µM]
CCOc1ccccc1CNc1ccc(O)cc1 | -14.5%
O=S(=O)(c1ccc(Cl)cc1)N1CCOCC1 | 5.93%
COC(=O)c1c(NC(=O)Cn2nc(C(F)F)cc2C(F)F)sc(C)c1C | 4.67% [at 23.6 µM]
O=C(c1cccc2ccccc12)N1CCN(S(=O)(=O)c2ccccc2)CC1 | -3.25%
O=C(O)Cc1sc(-c2cc3ccccc3oc2=O)nc1-c1ccc(Br)cc1 | 3.08%
